Bioassay records as filed in PubChem.
Hits are enriched below; roughly 7.9% of the tested compounds scored in any of these assays.
HCMV inh – inhibitors of human cytomegalovirus. HFF cells, HCMV-luciferase reporter, 72 h; active compounds read low. activity change, negative = inhibition, % at 57.5 µM. 4.5% of 410,000 active; in the data active = activity change below about -60%; inconclusive = no clear call, values can overlap the other calls; inactive = above about -39%
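Human foreskin fibroblasts infected with luciferase-reporter HCMV at MOI 1 PFU/cell, compounds at two doses. Luciferase measured 72 h post infection; normalized to buffer-only basal and Salinomycin (10uM) controls.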
LASV entry inh – Lassa virus entry inhibition. Lassa virus pseudotype entry inhibition, cell reporter. Potency, µM (top dose mostly 37.9 µM), inactives show at the top dose activity change, negative = inhibition, actives largely listed as inhibitors. 1.2% of 300,000 active. AID 540256; calls by dose curve; tested in HEK293 cells; also: potency is read from the fitted curve at half-maximal effect; nearly all actives have a fitted effect of over 50% in size
HCV inh – HCV inhibition; Potency, µM (doses to about 41.8 µM), for the others: at the highest dose activity change, negative = inhibition, most hits filed as inhibitors; AID 651820; Huh7.5.1 HCVcc-Cre infection, luciferase reporter, 44 h; 3.4% of 340,000 active; active = well fitted inhibition curve with a large enough effect; inconclusive = small, poorly fitted or top-dose-only effect, or another doubt; inactive = no such curve, though single readings can be large or run the other way; also: potency is read from the fitted curve at half-maximal effect
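Whole-lifecycle infectious HCVcc-Cre system; cells 1,000/well, compound then virus (~0.5 moi) added 4 h after plating, 44 h culture. Luciferase read 15 sec following 15 min substrate incubation, room temp.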
FMDV antiviral – antivirals against foot and mouth disease virus; 1.2% of 410,000 active; AID 1159524; Potency, µM (doses to about 57.9 µM), for inactives: at the highest dose activity change, negative = inhibition, hits mostly inhibitors; FMDV antiviral cell-based qHTS; calls by dose curve; tested in HEK293T cells; also: read-out not given here; potency is read from the fitted curve at half-maximal effect; nearly all actives have a fitted effect of over 45% in size
MARV entry inh – inhibitors of Marburg virus binding or cell entry. Marburg virus pseudotyped entry inhibition, cell reporter. Potency, µM (titrated, usually from 37.8 µM), without a hit: at the top dose activity change, negative = inhibition, actives largely listed as inhibitors. 1.8% of 300,000 active; calls by dose curve; tested in HEK293 cells; also: potency is read from the fitted curve at half-maximal effect
* = called active by the depositor; ! = a repeat was not active; [ ] = another dose, or the depositor's remark. % is scaled to controls: 0 for no effect and ±100 for the full control effect.

How did COCc1ccc(CN2Cc3cc(Cl)ccc3OC(C)C2)o1 (centres undefined) do in these assays?
FMDV antiviral: -7%

Results for CCCCCCN1C[C@H](O)[C@@H](n2cc(C3CC3)nn2)C[C@H]1c1ccccc1 ?
LASV entry inh: -2%[46.1 µM]

Results for COc1ccc(C(=O)C[n+]2cc(-c3ccc(OC)cc3)n3c2CCCC3)cc1 ?
HCMV inh: -67*; LASV entry inh: -16%[46.1 µM]; HCV inh: -6%; FMDV antiviral: inconclusive; MARV entry inh: inconclusive

What do the screens show for `Cc1csc(NC(=O)c2cn3ccccc3n2)n1`?
HCMV inh: 0; LASV entry inh: 4µM*; HCV inh: 4%; FMDV antiviral: 14µM*; MARV entry inh: inconclusive

What do the screens show for `COc1cccc(COC(=O)c2nn(-c3ccccc3)nc2N)c1`?
HCMV inh: -25; LASV entry inh: inconclusive; HCV inh: 17%; FMDV antiviral: 25µM*!; MARV entry inh: inconclusive

What do the screens show for `Cn1c(N)c(C(=O)CSc2nn(-c3ccc(F)cc3)c(=S)s2)c(=O)n(C)c1=O`?
HCMV inh: inconclusive; HCV inh: 7.1µM*; FMDV antiviral: 16µM*

How did O=C(Nc1cccs1)Nc1c(F)c(F)cc(F)c1F do in these assays?
HCMV inh: 8; LASV entry inh: 5%; HCV inh: 32%; FMDV antiviral: 24%; MARV entry inh: 11%

Results for CC(=NNC(=S)N1CCN(c2ccccn2)CC1)c1ccccn1 ?
HCMV inh: -14; LASV entry inh: -9%; HCV inh: inconclusive; FMDV antiviral: -9%; MARV entry inh: inconclusive

How did Cc1cc(C)cc(NC(=O)Nc2ccc3c(c2)N(C)C(=O)CS3)c1 do in these assays?
HCMV inh: 7; HCV inh: -21%; FMDV antiviral: inconclusive

Results for COc1cccc2c1C(=O)c1c(O)c3c(c(O)c1C2=O)CC(O)(C(=O)CO)CC3OC1CC(N(C)C)C(O)C(C)O1 (centres undefined) ?
HCMV inh: -98*; LASV entry inh: inconclusive; HCV inh: inconclusive; FMDV antiviral: -5%; MARV entry inh: inconclusive

How did CC(C)(C)c1nc(SCC(=O)NNC(=O)c2ccccc2)c2ccccc2n1 do in these assays?
HCMV inh: -63*; HCV inh: inconclusive; FMDV antiviral: 0%; MARV entry inh: inconclusive

What do the screens show for `O=[N+]([O-])c1ccc(Cl)c(S(=O)(=O)Nc2ccc(-c3ccc(N4CCCC4)nn3)cc2)c1`?
HCMV inh: -64*; LASV entry inh: 7%; HCV inh: 9%; FMDV antiviral: 37%; MARV entry inh: 9%

What do the screens show for `Cc1ccc(OCCn2c(-c3ccc(Cl)cc3)nc3ccccc3c2=O)c(C)c1`?
HCMV inh: -21; LASV entry inh: 19%[46.1 µM]; FMDV antiviral: -7%; MARV entry inh: -2%[46.1 µM]

What do the screens show for `COc1ccc(-c2nc(CSCC(=O)N3CCN(c4cc(Cl)ccc4C)CC3)c(C)o2)cc1`?
HCMV inh: -80*; LASV entry inh: -18%[46.1 µM]; FMDV antiviral: inconclusive; MARV entry inh: inconclusive

What do the screens show for `CCCC1=Nc2cc(C(=O)N3CCC(C)CC3)ccc2Sc2ccc(C)cc21`?
HCMV inh: -3; LASV entry inh: -8%[46.1 µM]; FMDV antiviral: 8%; MARV entry inh: -4%[46.1 µM]

How did CCc1ccc2c(CN3CCN(S(=O)(=O)c4ccccc4F)CC3)cc(=O)oc2c1 do in these assays?
HCMV inh: -3; LASV entry inh: inconclusive; HCV inh: 13µM*; FMDV antiviral: inconclusive; MARV entry inh: 11µM*

What do the screens show for `CC(C#N)Sc1ncnc2sc3c(c12)CCC3` (centres undefined)?
HCMV inh: inconclusive; LASV entry inh: 0%; HCV inh: -28%; MARV entry inh: 12%

How did CCC[C@H]1[C@@H](NC(=O)Nc2cccc(C#N)c2)CC[C@@]23CCCN2C(=O)CCC[C@@H]13 do in these assays?
HCMV inh: -17

How did COc1ccccc1N(CC(=O)N1CCCCCC1)S(=O)(=O)c1ccc(C)cc1 do in these assays?
HCMV inh: -25; LASV entry inh: -21%; HCV inh: -19%; FMDV antiviral: 71%; MARV entry inh: inconclusive

Results for Cc1nc(N2CCC(C)CC2)c2c(C)c(C(=O)Nc3ccc4c(c3)OCCO4)sc2n1 ?
HCMV inh: 0; HCV inh: 4%; FMDV antiviral: -22%

Results for CC1Sc2ccc(S(=O)(=O)N3CCC(C(=O)NCC(C)c4ccccc4)CC3)cc2NC1=O (centres undefined) ?
HCMV inh: 12; LASV entry inh: inconclusive; HCV inh: 11µM*; FMDV antiviral: inconclusive; MARV entry inh: -29%[46.1 µM]

Results for O=C(NCCc1nc(-c2ccccc2)cs1)c1ccc(Br)cc1 ?
HCMV inh: -24; LASV entry inh: 6%; HCV inh: 11µM*; FMDV antiviral: inconclusive; MARV entry inh: 14%

How did CC(C)Oc1cccc(C(=O)C2CCCN(C(=O)c3cc(C4CC4)[nH]n3)C2)c1 (centres undefined) do in these assays?
HCMV inh: inconclusive; HCV inh: -28%; FMDV antiviral: -17%

What do the screens show for `CCN1CCCC1CNC(=O)c1ccc2c(c1)NC(=O)/C(=C\c1ccc(C)cc1)S2` (centres undefined)?
HCMV inh: -37; HCV inh: 6.3µM*; FMDV antiviral: -3%

How did S=C(Nc1cccc(Cl)c1)N(CCCN1CCCC1)Cc1cccn1Cc1ccc(Cl)cc1 do in these assays?
HCMV inh: -79*; LASV entry inh: inconclusive; HCV inh: -27%; FMDV antiviral: -24%; MARV entry inh: inconclusive

How did N#Cc1nc(Nc2cc(F)cc(F)c2)c2ncn(CC(F)F)c2n1 do in these assays?
HCMV inh: 31; FMDV antiviral: -18%

Results for CC12CCC(O)CC1CCC1C2CCC2(C)C(C3=CC(=O)OC3)CCC12O (centres undefined) ?
HCMV inh: -99*; LASV entry inh: 0.45µM*; HCV inh: 5µM*; FMDV antiviral: inconclusive; MARV entry inh: 0.28µM*

How did C=CC1=C2C=C(C3CC3)N(Cc3ccc4c(c3)OCO4)C=C2C(=O)C(C)(OC(=O)c2ccco2)C1=O (centres undefined) do in these assays?
MARV entry inh: -5%[14.2 µM]

Results for COc1ccc(CCN(Cc2cc3ccc(C)cc3n3nnnc23)C(C)=O)cc1OC ?
HCMV inh: -100*; LASV entry inh: -19%; HCV inh: -9%; FMDV antiviral: -18%; MARV entry inh: 3%[46.1 µM]
